Results filed as inconclusive are left out. The source holds several records for some structures; these can differ, active in one and inactive in another. Activity calls are given as the source filed them. The calls were made as follows: active = hit-call score of the fitted dose curve at least 0.9, where 1 is the maximum; inconclusive = response in the unintended direction; inactive = score below 0.9.

Read-out in the test: Cytochrome P450 2B6 (Homo sapiens) (UniProt P20813)
Nature of the test: CLD_CYP2B6_24hr: CellzDirect (CLD) Gene Expression Assay for xenobiotic metabolism (CYP2B6) at 24 hours (AID 2283686). As for the experimental part: CLD_24hr is a cell-based, multiplexed-readout assay that uses hepatocyte, a human liver primary cell, with measurements taken at 24 hours after chemical dosing in a 96-well plate.CLD_CYP2B6_24hr is one of 16 assay component(s) measured or calculated from the CLD_24hr assay. It is designed to make measurements of mRNA induction, a form of inducible reporter, as detected with chemiluminescence signals by Quantitative Nuclease Protection Assay (qNPA) technology.Data from the assay component CLD_CYP2B6_24hr was analyzed at the endpoint, CLD_CYP2B6_24hr, in the positive analysis fitting direction relative to DMSO as the negative control and baseline of activity. Using a type of inducible reporter, gain-of-signal activity can be used to understand changes in the reporter gene as they relate to the gene CYP2B6. Furthermore, this assay endpoint can be referred to as a primary readout. To generalize the intended target to other relatable targets, this assay endpoint is annotated to the cyp intended target family, where subfamily is xenobiotic metabolism.
Human hepatocyte cultures were treated daily for two consecutive days with fresh dosing solutions containing appropriate concentrations of the 320 ToxCast chemicals (chemical identities were blinded to CellzDirect and other ToxCast collaborators), vehicle control (0.2% DMSO), and positive control inducers as summarized in Table 1. Due to the large number of treatment groups and chemicals examined, the ToxCast chemicals were divided into two groups (spanning two independent cultures of hepatocytes from separate donor preparations (Hu778: ToxCast plates 1 and 2; Hu776: ToxCast plates 3 and 4). Each preparation of human hepatocyte cultures was treated with respective vehicle control, medium only control, set of six positive controls/reference chemicals for the five hepatic receptor pathways, and a subset of eight of the ToxCast chemicals (indoxacarb, pyrithiobac-sodium, norflurazon, cyhalofop-butyl, methomyl, thiram, acetochlor, and propiconazole). These replicate data, coupled with internal replicates designed within the blinded ToxCast chemical library, provided additional data to evaluate interindividual differences between hepatocyte preparations and their potential impact on chemical profiles.Cell morphology and integrity were evaluated using phase-contrast microscopy as an indicator of hepatocyte cell health (Tyson & Green, 1987). Cultures for each treatment group (i.e., media, vehicle [0.2% DMSO], positive control inducers [multiple concentrations], and the ToxCast chemicals [multiple concentrations]) were observed and cell morphology was assessed relative to vehicle control cultures at each harvest time point (0, 6, 24, or 48 h). […] Images were evaluated at the conclusion of the study to assess changes in cell integrity and account for the effects of chemical exposure on uncharacteristic changes in concentration-dependent gene expression profiles. The results from these determinations of apparent cytotoxicity were annotated (yes/no) alongside the corresponding qNPA data for reference.At the conclusion of each treatment period, hepatocyte cultures (96-well) were washed with 1 volume of HBSS, lysed by addition of 25 ul ArrayPlate lysis buffer (HTG, Tucson, AZ), and 70 ul/well of Denaturation Oil, denatured by incubation at 95C for 10 min, and frozen at approximately -70C until analysis by nuclease protection assay (qNPA) (Roberts et al., 2007). For qNPA analysis, cell lysates were thawed at 50C for approximately 30 min, qNPA probes were added, and samples were incubated at 95C for 10 min to begin the detection process by denaturing the target RNA, dissociating the duplexes and secondary structure hybridization. At the conclusion of the hybridization period, S1 nuclease reagent was added to each sample to digest all nonprotected nucleotides at 50C for 60-90 min. […]
As for `CCOC(=O)COc1cc(-n2ncc(C(F)(F)F)c(C)c2=O)c(F)cc1Cl`, the AC50 was 6.56 µM (active).

For the molecule `CSC(=O)c1cccc2nnsc12`, the call was inactive.

For the molecule `CCCN(CCC)C(=O)SCC`, the AC50 is 0.0274 µM (active) and the call was inactive.

Take `O=C(O)C1(C(=O)Nc2ccc(Cl)cc2Cl)CC1`: the outcome was inactive.

`COc1nc(C)nc(NC(=O)NS(=O)(=O)c2ccccc2OCCCl)n1`: the call was inactive.

In the case of `CCCCCOC(=O)COc1cc(N2C(=O)C3=C(CCCC3)C2=O)c(F)cc1Cl`, the result was inactive.

Consider `CCN(CC)C(=O)c1cccc(C)c1`, for which the concentration at half-maximal activity (AC50) is 20 µM (active).

As for `CCCCOC(=O)[C@@H](C)Oc1ccc(Oc2ccc(C(F)(F)F)cn2)cc1`, the molecule was called inactive.

As for `CCN(Cc1c(F)cccc1Cl)c1c([N+](=O)[O-])cc(C(F)(F)F)cc1[N+](=O)[O-]`, the AC50 is 0.365 µM (active).

Consider `COC(=O)CSc1cc(N=c2sc(=O)n3n2CCCC3)c(F)cc1Cl`, for which the concentration at half-maximal activity (AC50) is 2.48 µM (active).

With `CCCCC(CC)COC(=O)c1ccccc1C(=O)O` (stereo not given), the AC50 is 5.12 µM (active).

With `COC(=O)c1ccc(CNS(C)(=O)=O)cc1S(=O)(=O)NC(=O)Nc1nc(OC)cc(OC)n1`, the molecule was called inactive.

For `CCC(C)OC(=O)N1CCCCC1CCO` (stereo not given), the call was inactive.

`c1ccc2[nH]c(-c3cscn3)nc2c1`: the molecule was classed as inactive.

With `CCCN(CCC)c1c([N+](=O)[O-])cc(C(F)(F)F)c(N)c1[N+](=O)[O-]`, the AC50 is 4.48 µM (active).

In the case of `Oc1ccc(C(c2ccc(O)cc2)C(Cl)(Cl)Cl)cc1`, the molecule was called inactive.

For `C=CCOC(Cn1ccnc1)c1ccc(Cl)cc1Cl` (stereo not given), the AC50 was 0.135 µM (active).

With `CCCCCCC(C)OC(=O)COc1nc(F)c(Cl)c(N)c1Cl` (stereo not given), the outcome was inactive.

As to `CC1(C)C(C=C(Cl)Cl)C1C(=O)OCc1cccc(Oc2ccccc2)c1` (stereo not given), the AC50 was 7.12 µM (active).

On to `C#CCOC(=O)[C@@H](C)Oc1ccc(Oc2ncc(Cl)cc2F)cc1`, for which the half-maximal activity concentration (AC50) is 0.000411 µM (active).

With `CCCCC(CC)CN1C(=O)C2C3C=CC(C3)C2C1=O` (stereo not given), the AC50 is 9.04 µM (active).

Turning to `COC(=O)c1cccc(C)c1S(=O)(=O)NC(=O)Nc1nc(OCC(F)(F)F)nc(N(C)C)n1`, the AC50 was 4.98 µM (active).

In the case of `CCCCOC(=O)C(C)Oc1ccc(Oc2ccc(C(F)(F)F)cn2)cc1` (stereo not given), the molecule was called inactive.

Take `CCSC(=O)N(CC(C)C)CC(C)C`: the result was inactive.

In the case of `CC(C)(C)[C@@H](O)[C@@H](Cc1ccc(Cl)cc1)n1cncn1`, the AC50 is 2 µM (active).

With `Cc1nn(C)c(Oc2ccccc2)c1C=NOCc1ccc(C(=O)OC(C)(C)C)cc1`, the AC50 is 20 µM (active).

For the molecule `CCCCOCCOCCOCc1cc2c(cc1CCC)OCO2`, the AC50 was 1.9 µM (active).

In the case of `COC(=O)c1ccc(I)cc1S(=O)(=O)NC(=O)Nc1nc(C)nc(OC)n1`, the result was inactive.

Regarding `COC(=O)c1c(Cl)nn(C)c1S(=O)(=O)NC(=O)Nc1nc(OC)cc(OC)n1`, the molecule was called inactive.

For the molecule `O=C(Nc1ccc([N+](=O)[O-])cc1Cl)c1cc(Cl)ccc1O`, the outcome was inactive.

For `CCOC(=O)C(C)Oc1ccc(Oc2cnc3cc(Cl)ccc3n2)cc1` (stereo not given), the call was inactive.

Consider `COC(=O)c1ccccc1S(=O)(=O)NC(=O)Nc1nc(OC(F)F)cc(OC(F)F)n1`, for which the outcome was inactive.

Consider `CCNc1nc(N)nc(Cl)n1`, for which the outcome was inactive.

On to `CC(C)(c1ccc(O)cc1)c1ccc(O)cc1`, for which the molecule was called inactive.

Regarding `c1ccc(Nc2ccccc2)cc1`, the AC50 was 6.82 µM (active).

Regarding `CN(C)C(=O)Nc1ccc(Cl)c(Cl)c1`, the concentration at half-maximal activity (AC50) was 2.49 µM (active).

Take `CCOC(=O)NCCOc1ccc(Oc2ccccc2)cc1`: the AC50 was 12.1 µM (active).

On to `N#CSCSc1nc2ccccc2s1`, for which the molecule was classed as inactive.

On to `CCCOC(=O)NCCCN(C)C`, for which the outcome was inactive.

The values above are taken from PubChem BioAssay (EPA / NIEHS).
